Compound activity (PubChem BioAssay)
RORg inh – ROR gamma (mouse) transcription inhibition | Drosophila S2 Gal4-RORgamma UAS-luciferase reporter, 20 h | Potency, µM (titrated, usually from 53.6 µM), for inactives: at the highest dose activity change, negative = inhibition, actives largely listed as inhibitors | hit rate 5.4% among 310,000 | AID 2551; note: % is set by controls: 0 for no effect and ±100 for the full control effect; nearly all actives have a fitted effect of over 60% in size
Target sequence (P51450 whole entry, looked up, the tested form may be a part): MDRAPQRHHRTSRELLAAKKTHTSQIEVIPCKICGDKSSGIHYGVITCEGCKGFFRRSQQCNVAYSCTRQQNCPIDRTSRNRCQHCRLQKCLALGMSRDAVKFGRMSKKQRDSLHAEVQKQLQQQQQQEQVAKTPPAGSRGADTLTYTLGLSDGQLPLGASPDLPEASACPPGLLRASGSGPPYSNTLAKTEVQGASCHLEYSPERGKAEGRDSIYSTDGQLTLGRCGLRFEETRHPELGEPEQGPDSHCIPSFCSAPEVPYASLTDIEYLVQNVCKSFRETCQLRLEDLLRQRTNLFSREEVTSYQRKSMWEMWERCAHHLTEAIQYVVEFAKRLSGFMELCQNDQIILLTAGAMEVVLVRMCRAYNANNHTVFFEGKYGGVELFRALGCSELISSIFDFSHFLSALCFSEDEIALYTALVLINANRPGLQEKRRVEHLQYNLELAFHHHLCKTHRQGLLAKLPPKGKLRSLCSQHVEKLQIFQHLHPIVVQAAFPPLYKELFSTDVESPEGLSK
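ROR gamma transcriptional activity was tracked as Gal4-UAS luciferase output in stably transfected Drosophila Schneider cells, with compound added 1 hr before 700 uM copper sulfate induction and a 20 hr ambient-temperature incubation.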
TGFb SMAD3 inh – inhibitors of TGF-b signaling. HepG2 CAGA-GFP TGF-b/SMAD3 reporter, GFP fluorescence, 18 h; TGF-beta stimulated, 500 pg/mL final. Potency, µM (series often up to 46.1 µM), without a hit: top-dose activity, negative = inhibition, usual class: inhibitors. hit rate 1.2% among 410,000; note: % is set by controls: 0 for no effect and ±100 for the full control effect; nearly all actives have a fitted effect of over 65% in size
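First, reporter cells (HEPG2 CAGA-GFP) rested 2 h at 37 degrees C. Next, compounds were pinned in and TGF-beta added to 500 pg/mL final. After 18 h, GFP was imaged per cell and summed per well.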
ATXN viability – viability counter-screen for ATXN expression inhibitors. S2 cells (HEK-293 line with an ATXN2-luciferase reporter) viability, CellTiter-Fluor protease fluorescence, 24 h. Potency, µM (series often up to 56.7 µM), usual class: cytotoxic. hit rate 0.49% among 400,000. AID 651635; note: nearly all actives have a fitted effect of over 40% in size
HepG2 tox – counter-screen for TGF-b inhibitors: cytotoxicity in HepG2 cells. HepG2 CAGA-GFP viability, ATP luminescence, 18 h. AID 588856. hit rate 0.76% among 410,000. Potency, µM (titrated, usually from 46.1 µM), without a hit: at the highest dose activity change, negative = cytotoxicity, usual class: cytotoxic
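HepG2 CAGA-GFP cells (1000/well, DMEM with 1% FBS) received compound, then TGF-beta at 500 pg/mL final, and were incubated 18 hours at 37 degrees C. Viability was read by CellTiter-Glo luminescence. Media-only wells were set as complete cell-killing and DMSO as no toxicity.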
VP16 counter – counter-screen for ROR gamma inhibitors: Gal4-VP16 reporter. Drosophila S2 Gal4-VP16 UAS-luciferase, luminescence, 20 h. Potency, µM (titrated, usually from 53.6 µM), for the others: top-dose activity, negative = inhibition, usual class: inhibitors. hit rate 3.5% among 310,000;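 note: Gal4-VP16 expression switched on by copper sulfate through the metallothionein promoter; % is set by controls: 0 for no effect and ±100 for the full control effect; nearly all actives have a fitted effect of over 50% in size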
ATXN2 expr inh – inhibitors of ATXN2 expression; hit rate 0.72% among 360,000; Potency, µM (doses to about 57 µM), for inactives: top-dose activity change, negative = inhibition, usual class: inhibitors; HEK-293 ATXN2-luciferase reporter, luminescence, 24 h; AID 1745845; note: % is set by controls: 0 for no effect and ±100 for the full control effect; nearly all actives have a fitted effect of over 55% in size
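qHTS (up to 57 uM final) was run with 24 h compound exposure of reporter cells at 37 °C. Each well was multiplexed: SteadyGlo luminescence measured ATXN2-luciferase expression after a fluorogenic Gly-Phe-AFC viability readout (25 uM final).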
The depositor's hits bear a star; [ ] = dose if it differs, or a comment. Most compounds without a hit are left out; they make up all but 6.1% or so of the library. Calls come from the whole dose curve; as a rule, active = well fitted curve in the direction sought with a large enough effect; inconclusive = small, poorly fitted or top-dose-only effect, or another doubt; inactive = no such curve, though single readings can be large; an effect the other way counts as inactive or inconclusive. Potency is the fitted concentration of half-maximal effect.

Results for Cc1ccc(N2CCN(C(=O)CCS(=O)(=O)c3cc4c(cc3Cl)NC(=O)CO4)CC2)c(C)c1 ?
TGFb SMAD3 inh: inconclusive; ATXN viability: inconclusive; HepG2 tox: -30%; ATXN2 expr inh: 6%

Results for COC(=O)/C=C1\N/C(=N\c2nc(C)cc(C)n2)N(c2ccc(C)c(C)c2)C1=O ?
RORg inh: 11µM*; TGFb SMAD3 inh: -3%; ATXN viability: inactive; HepG2 tox: 19%; VP16 counter: inconclusive; ATXN2 expr inh: -10%

What do the screens show for `Cc1ccc(C(=O)NC(=S)Nc2cccc3nsnc23)cc1`?
RORg inh: -18%; TGFb SMAD3 inh: -15%; ATXN viability: inactive; HepG2 tox: 5%; VP16 counter: 26%; ATXN2 expr inh: 50%

How did CCCCC(=O)Nc1ccc(C(=O)Nc2ccc(S(=O)(=O)Nc3ccc(C)cc3)cc2)cc1 do in these assays?
RORg inh: inconclusive; TGFb SMAD3 inh: 8%; ATXN viability: inactive; HepG2 tox: 12%; VP16 counter: 11µM*; ATXN2 expr inh: -1%

Results for NNC(=O)/C(=N/Nc1ccccc1)S(=O)(=O)c1ccc(Cl)cc1 ?
RORg inh: inconclusive; TGFb SMAD3 inh: -34%; ATXN viability: inconclusive; HepG2 tox: -3%; VP16 counter: inconclusive; ATXN2 expr inh: 14µM*

How did COc1cccc(Cn2c(=O)c(CCc3ccccc3)nc3cnc(N4CCN(C)CC4)nc32)c1 do in these assays?
RORg inh: -25%; VP16 counter: 2%

Results for CC(C)c1csc(CN2CCN(Cc3ccc(F)cc3)C(CCO)C2)n1 (stereo not given) ?
RORg inh: 0%; TGFb SMAD3 inh: 3.5µM*; ATXN viability: inactive; HepG2 tox: 10%; VP16 counter: -5%; ATXN2 expr inh: -20%

What do the screens show for `CC(=O)C(Sc1ncnc2sc3c(c12)CCCC3)C(C)=O`?
RORg inh: 11µM*; TGFb SMAD3 inh: 9%; ATXN viability: inactive; HepG2 tox: -17%; VP16 counter: 16µM*; ATXN2 expr inh: -10%[11.3 µM]

Results for CCc1nc(C)cn1S(=O)(=O)c1ccc([N+](=O)[O-])cc1 ?
RORg inh: 1%; TGFb SMAD3 inh: 0%; ATXN viability: inactive; HepG2 tox: 0%; VP16 counter: -9%; ATXN2 expr inh: -15%

What do the screens show for `S=C(Nc1ccccc1Cl)NC1CC2CCCC(C1)N2C1CC1` (stereo not given)?
RORg inh: 11µM*; TGFb SMAD3 inh: 21%; ATXN viability: inactive; HepG2 tox: 4%; VP16 counter: -1%

What do the screens show for `O=S1(=O)CCOC[C@H](c2ccccc2)N1Cc1ccc(Cl)cc1Cl`?
TGFb SMAD3 inh: inconclusive; HepG2 tox: -36%

What do the screens show for `CCN(C(=S)Nc1ccc(Oc2ccccc2)cc1)c1ccccc1`?
RORg inh: 13µM*; TGFb SMAD3 inh: -21%; ATXN viability: inactive; HepG2 tox: -40%; VP16 counter: 18µM*; ATXN2 expr inh: 14%

Results for O=C(CSc1nnc(CNC(=O)C23CC4CC(CC(C4)C2)C3)n1-c1ccc(F)cc1)Nc1ccc(F)cc1 ?
RORg inh: 28%; TGFb SMAD3 inh: inconclusive; ATXN viability: inactive; HepG2 tox: -15%; VP16 counter: 3%; ATXN2 expr inh: 0%

What do the screens show for `CCCn1nc(C(=O)Nc2nnc(CC)s2)c2ccccc2c1=O`?
RORg inh: 1%; TGFb SMAD3 inh: -2%; ATXN viability: inactive; HepG2 tox: 1%; VP16 counter: -5%[10 µM]; ATXN2 expr inh: -5%

How did CCOCCCNC(=O)C(NC(=O)Cc1cccs1)c1ccc(Cl)cc1 (stereo not given) do in these assays?
RORg inh: inconclusive; TGFb SMAD3 inh: 6%; ATXN viability: inactive; HepG2 tox: 6%; VP16 counter: 13µM*; ATXN2 expr inh: -13%

What do the screens show for `CCOC(=O)c1cn[nH]c1NC(=S)Nc1ccc(Cl)cc1`?
RORg inh: 2.8µM*; TGFb SMAD3 inh: -27%; ATXN viability: inactive; HepG2 tox: -20%; VP16 counter: inconclusive; ATXN2 expr inh: 177%

What do the screens show for `CC(C)(C)c1nnc(N/N=C/c2ccccc2)n(N)c1=O`?
RORg inh: 4µM*; TGFb SMAD3 inh: 9%; ATXN viability: inactive; HepG2 tox: -3%; VP16 counter: 5.6µM*; ATXN2 expr inh: 11%

How did Cc1cccc(NC(=O)/C=C/c2ccc(Cl)cc2)n1 do in these assays?
RORg inh: 1.6µM*; TGFb SMAD3 inh: 0%; ATXN viability: inactive; HepG2 tox: -35%; VP16 counter: 7.1µM*; ATXN2 expr inh: 49%

How did CCOC(=O)c1ccc(CNC(=O)c2cc(C(C)(C)C)oc2C)o1 do in these assays?
RORg inh: 6.3µM*; TGFb SMAD3 inh: 8%; ATXN viability: inactive; HepG2 tox: -28%; VP16 counter: inconclusive; ATXN2 expr inh: -8%

What do the screens show for `c1ccc(CCNc2ncnc3sccc23)nc1`?
RORg inh: inconclusive; TGFb SMAD3 inh: -19%; ATXN viability: inactive; HepG2 tox: -41%; VP16 counter: 16µM*

Results for CCOC(=O)C[n+]1cccc(Br)c1 ?
TGFb SMAD3 inh: -6%; HepG2 tox: -3%

How did CC1CC1C(=O)Nc1nc(-c2ccccc2)cs1 (stereo not given) do in these assays?
RORg inh: 23%; TGFb SMAD3 inh: -2%; ATXN viability: inactive; HepG2 tox: -45%; VP16 counter: 0%; ATXN2 expr inh: 35%

Results for Cc1cccc(N2C(=O)CC(Sc3nc(C)cc(C)n3)C2=O)c1 (stereo not given) ?
RORg inh: -2%; TGFb SMAD3 inh: -11%; ATXN viability: inactive; HepG2 tox: -1%; VP16 counter: 3%; ATXN2 expr inh: 0%

Results for CCC(=O)O[C@@H](OP(=O)(CCCCc1ccccc1)CC(=O)N1C[C@H](C2CCCCC2)C[C@H]1C(=O)O)C(C)C (stereo not given in full) ?
RORg inh: 40%; VP16 counter: -11%

What do the screens show for `Cc1ccc(NC(=S)Nc2ccc(OC(F)F)c(Cl)c2)cc1Cl`?
RORg inh: 13µM*; TGFb SMAD3 inh: 18µM*; ATXN viability: inactive; HepG2 tox: -45%; VP16 counter: inconclusive; ATXN2 expr inh: inconclusive

What do the screens show for `Cc1ccc(C(=O)c2c(N)c(C(=O)Nc3ccccc3Cl)c3ccccn23)cc1`?
TGFb SMAD3 inh: 0%; ATXN viability: inactive; HepG2 tox: 3%; ATXN2 expr inh: -4%

What do the screens show for `Fc1ccc2nc(Nc3nc4c(F)cccc4s3)sc2c1`?
RORg inh: 2µM*; TGFb SMAD3 inh: inconclusive; ATXN viability: inactive; HepG2 tox: -31%; VP16 counter: 5.6µM*; ATXN2 expr inh: 17%

How did CCOC(=O)N1CCc2c(sc(NCc3ccc(OCC)cc3)c2C(=O)Nc2ccc(OC)cc2OC)C1 do in these assays?
TGFb SMAD3 inh: inconclusive; ATXN viability: inactive; HepG2 tox: 2%; ATXN2 expr inh: 13µM*

What do the screens show for `COc1ccc(C2C(=O)N(C3CCCCCC3)CC(=O)N2Cc2ccc(C)cc2)cc1OC` (stereo not given)?
TGFb SMAD3 inh: -8%; HepG2 tox: -24%

Results for CO[C@H]1COC(=O)C/C=C\[C@H](C)[C@@H](NS(=O)(=O)c2ccc(C)cc2)COC(=O)CCC[C@@H]1C ?
RORg inh: 6%[10 µM]; VP16 counter: -6%[10 µM]
